# Screens (PubChem)
# esBAF inh – blocks esBAF chromatin remodeling in mouse ES cells; Bmi1-luciferase knock-in reporter, 24 h; 100% = twice the neutral-well signal; reporter increase, % at 12.5 µM; 350,000 compounds, 2% hits; in the data active means activation above about 40%;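 further: 0% = median of the plate's neutral control wells and 100% = double that signal; a rise in the Bmi1 reporter signal indicates esBAF inhibition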
# hcDAF12 agonist – activators of H. contortus DAF-12 nuclear receptor | 370,000 compounds, 1.4% hits | HEK293 hcDAF-12 lit1-tk-luc reporter, luminescence; 0% DMSO, 100% Δ7-dafachronic acid | AID 652067 | activation, % at 6.8 µM;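 active means activation above the mean of all tested compounds plus 3 SD, cut at about 5.5% in these data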;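 further: 100% = response to 3 µM Δ7-dafachronic acid high control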
# hgDAF-12 ag – hgDAF-12 agonism, primary luciferase screen; HEK293 GAL4-hgDAF12 UAS-luciferase reporter, agonist luminescence; normalized to butyrate control; activation, % at 6.8 µM; 370,000 compounds, 1.8% hits;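 active means activation above a cutoff set at the mean of all screened compounds plus 3 SD, cut at about 10% in these data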;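 further: 0% = DMSO wells and 100% = sodium butyrate wells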
# ssDAF-12 act – S. stercoralis DAF-12 activation, primary screen; HEK293 ssDAF-12/GRIP1 lit1-tk-luc reporter, luminescence; % of 3 µM dafachronic acid response; activation, % at 6.8 µM; 370,000 compounds, 1% hits; AID 652126;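 active means activation above the mean over all tested compounds plus 3 SD, cut at about 0.9% in these data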;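 further: 0% = DMSO-only wells and 100% = 3 µM delta7-dafachronic acid wells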
# Wnt act – Wnt/beta-catenin pathway activation. Wnt/beta-catenin reporter cell assay, activator, plate reader. activation, % at 9.35 µM. 300,000 compounds, 1.2% hits. AID 743398; in the data active means activation above about 30%, passing the limit was not always enough;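 further: 0% = neutral control wells and 100% = positive control wells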
# DAX1 inh – blocks DAX1 repression of SF-1 activated StAR promoter. HEK293T StAR-luciferase reporter, SF-1/DAX-1 repression relief. inhibition, % at 6.8 µM. 370,000 compounds, 1.1% hits. AID 652010;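 active means inhibition above the mean over all tested compounds plus 3 SD, cut at about 3.6% in these data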;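 further: 0% = DAX-1 cells with DMSO and 100% = cells lacking DAX-1 with DMSO; higher inhibition means more luminescence from relief of DAX-1 repression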
# * marks the source's active call; other numbers are inactive results; ? = inconclusive; . = no result given. An excerpt weighted towards active compounds, which were near 4.2% of everything screened.
SMILES,esBAF inh,hcDAF12 agonist,hgDAF-12 ag,ssDAF-12 act,Wnt act,DAX1 inh
Cc1cc(Br)ccc1OCc1nc(-c2cccnc2)no1,85*,-1,3,-1,38*,-1
Cc1ccccc1C(=O)O/N=C(\N)Cc1cccs1,53*,2,9,0,17,2
COCC(=O)N1C[C@H](C)[C@@H](OC)CN(C)C(=O)c2cc(NC(=O)NC(C)C)ccc2OC[C@@H]1C,-2,.,.,.,.,.
C#CCn1c(=NC(=O)c2cccs2)sc2cccc(OC)c21,54*,3,8,0,13,-2
O=C(CCSCc1ccccc1F)NCCc1ccccc1,5,0,-1,-1,38*,0
CO[C@@H]1CN(C)C(=O)c2ccc(NS(=O)(=O)c3ccccc3)cc2OC[C@H](C)N(Cc2cccnc2)C[C@H]1C,2,.,.,.,.,.
O=C(C[C@@H]1C=C[C@H](NC(=O)Nc2ccc(C(F)(F)F)cc2)[C@H](CO)O1)NCc1cc(F)cc(F)c1,12,.,.,.,.,.
COc1ccc(-c2noc(-c3ccoc3C)n2)cc1,.,5,11*,1.7*,12,4.0*
COC(=O)c1ccc(NC(=O)C(=O)c2c[nH]c3ccccc23)cc1,28,6.3*,4,1.8*,3,0
Oc1ccccc1CNc1ccc(Br)cn1,36,4,12*,-1,.,1
COc1ccc(CN(C)C[C@@H]2Oc3ccc(NC(=O)Nc4ccc(F)cc4)cc3CC(=O)N([C@H](C)CO)C[C@@H]2C)cc1,4,.,.,.,.,.
COCC(=O)N(C)C[C@H]1Oc2ncc(-c3ccc(C)cc3)cc2C(=O)N([C@H](C)CO)C[C@H]1C,1,.,.,.,.,.
Cc1occc1C(=O)Nc1cccc(C(=O)O)c1,8,2,3,0,.,1
CCN(CC)CCNC(=O)c1ccc(NC(=O)c2cccc(S(=O)(=O)N3CCc4ccccc43)c2)cc1,-6,-1,1,-2,-1,3.9*
CC(C)C(=O)Nc1ccc2c(c1)C(=O)N(C)[C@H]1CC[C@H](CC(=O)NCC3CC3)O[C@H]1CO2,-4,.,.,.,.,.
O=C(Nc1ccc(NC(=O)c2ccccn2)cc1)C(=O)Nc1ccc2c(c1)OCCO2,5,1,4,-1,-3,1
C[C@@H]1CCCCO[C@@H](CN(C)S(C)(=O)=O)[C@@H](C)CN([C@@H](C)CO)C(=O)c2cc(N(C)C)ccc2O1,5,.,.,.,.,.
COc1cccc(CC(=O)Nc2ccc3c(c2)OC2(CCCC2)O3)c1,42*,3,1,-1,3,1
Cc1ccccc1-c1cc2nc(NCCc3ccncc3)n(C)c(=O)c2s1,11,-1,-2,-1,-1,-1
Cc1ccc(CNC(=O)CCn2cc(-c3ccc(C)cc3)nc2-c2ccncc2)cc1,0,0,-1,-2,-1,0
CO[C@H]1CN(C)C(=O)c2ccc(NS(=O)(=O)c3ccccc3)cc2OC[C@@H](C)N(Cc2ccccn2)C[C@@H]1C,0,.,.,.,.,.
CCOc1ccc2nc(/N=C/c3c(C)[nH]n(-c4ccccc4)c3=O)sc2c1,.,2,4,0.9*,20,2
CO[C@@H]1CN(C)C(=O)c2cc(NC(=O)NC(C)C)ccc2OC[C@@H](C)N(Cc2ccccn2)C[C@@H]1C,-2,.,.,.,.,.
CCCC(=O)Nc1ccc(NC(=O)c2ccco2)c(OC)c1,63*,2,6,0,16,3.7*
CCOC(=O)c1c(N)sc(C(=O)Nc2ccc3c(c2)OCO3)c1C,-67,5.8*,8,1,-5,3
SMILES,esBAF inh,hcDAF12 agonist,hgDAF-12 ag,ssDAF-12 act,Wnt act,DAX1 inh
Cc1cc(C)c(C#N)c(SCC(=O)Nc2ccc3c(c2)OCO3)n1,19,0,5,-1,42*,1
C/C(=N\NC(=O)c1c[nH]c2ccccc12)c1ccco1,51*,5.9*,4,0,-1,2
N#Cc1nc(/C=C/c2ccccc2)oc1NCCCN1CCOCC1,.,-1,3,-1,17,1
Cc1cccnc1NC(=O)Nc1ccc(Cl)cc1,71*,3,7,0,0,1
Cc1cccc(OCC(=O)Nc2ccc(C(=O)Nc3ccccc3C(=O)O)cc2)c1,5,0,-5,0,-1,1
COc1ccc(-c2nnc(SC(C)C(=O)Nc3cccc(Cl)c3)o2)cc1 (stereo not given),40,3,9,-1,39*,3
COc1cccc(C=Nc2ccccc2C(=O)Nc2nccs2)c1OC,-1,1,4,-1,1,1
CC(=O)Nc1ccc(-c2nc3ccccc3c(=O)o2)cc1,-2,-2,0,-1,1,0
Cc1oncc1C(=O)Nc1ccc2ccccc2c1,10,3,9,0,10,3.8*
C[C@H]1CN([C@@H](C)CO)C(=O)c2cccc(NS(=O)(=O)c3ccc(F)cc3)c2O[C@@H]1CN(C)Cc1ccc(C(=O)O)cc1,-1,.,.,.,.,.
COc1cc(/C=N/NC(N)=S)ccc1OCc1ccc(C)cc1,.,2,11*,-1,10,-1
Cc1ccc(NC(=O)c2ccc3ccccc3n2)cc1S(=O)(=O)N(C)C,83*,3,5,0,43*,1
COc1ccc(NC(=O)c2cc(-c3ccccc3Cl)on2)cc1,63*,3,7,0,?,0
N#C/C(=C\c1ccc(N2CCCC2)c([N+](=O)[O-])c1)c1nc2ccccc2[nH]1,29,2,-2,-2,-2,-1
CO[C@@H]1CN(C)C(=O)c2ccc(NC(=O)c3cccc(F)c3)cc2OC[C@@H](C)N(CC2CC2)C[C@@H]1C,4,.,.,.,.,.
CC(C)=CC(=O)Nc1nnc(-c2ccccc2)s1,13,2,9,0,21,3
CCCCC1(C)Nc2ccccc2-c2nc3ccccc3n21 (stereo not given),?,3,11*,0,.,2
c1ccc(-n2ncc3c(NCc4cccs4)ncnc32)cc1,45*,1,8,-1,71*,1
Cn1c(C(=O)NCc2cccs2)cc2oc3ccccc3c21,52*,-2,0,-2,11,1
CCCCN1CN(S(=O)(=O)c2cccs2)c2nc3ccccc3nc21,.,-1,1,-1,.,0
N#C/C(=C\c1cccs1)C(=O)NCc1ccccc1,.,1,3,-1,3,0
COc1ccc(/C=N/NS(=O)(=O)c2ccc(C)cc2)cc1OC(=O)c1ccccc1,-2,-2,1,-1,.,0
C[C@H]1CN([C@@H](C)CO)C(=O)c2cc(C#CCN(C)C)cnc2O[C@@H]1CN(C)Cc1ccc(F)cc1,-3,.,.,.,.,.
CCc1ccc2nc3n[nH]c(N)c3cc2c1,12,4,11*,-1,.,3
CCC(C)c1ccc(OCC(=O)Nc2cccc(C(=O)Nc3ccc(C(=O)O)cc3)c2)cc1 (stereo not given),47*,1,4,0,20,4.0*
Clc1ccc(CSc2snnc2-c2ccccc2)c(Cl)c1,?,0,6,-2,38*,1
